Test results from PMC7862700, “An all-to-all approach to the identification of sequence-specific readers for epigenetic DNA modifications on cytosine”.

Columns and labels:
Test in all cases: DAPPL (digital affinity profiling via proximity ligation, sequencing); 10 mM Tris-HCl pH 7.5, 50 mM NaCl, 1 mM DTT, 4% glycerol, room temperature, 30 min; GST-TFs on glutathione beads, 16-mer random dsDNA library, 0.1% formaldehyde crosslink after washing; high values mean tight binding
Details in all cases: protein: recombinant; tags: N-terminal GST; dsDNA, one strand shown
ERF = biological target: T1, ERF (Homo sapiens, UniProt P50548 1-548)
T1 sequence: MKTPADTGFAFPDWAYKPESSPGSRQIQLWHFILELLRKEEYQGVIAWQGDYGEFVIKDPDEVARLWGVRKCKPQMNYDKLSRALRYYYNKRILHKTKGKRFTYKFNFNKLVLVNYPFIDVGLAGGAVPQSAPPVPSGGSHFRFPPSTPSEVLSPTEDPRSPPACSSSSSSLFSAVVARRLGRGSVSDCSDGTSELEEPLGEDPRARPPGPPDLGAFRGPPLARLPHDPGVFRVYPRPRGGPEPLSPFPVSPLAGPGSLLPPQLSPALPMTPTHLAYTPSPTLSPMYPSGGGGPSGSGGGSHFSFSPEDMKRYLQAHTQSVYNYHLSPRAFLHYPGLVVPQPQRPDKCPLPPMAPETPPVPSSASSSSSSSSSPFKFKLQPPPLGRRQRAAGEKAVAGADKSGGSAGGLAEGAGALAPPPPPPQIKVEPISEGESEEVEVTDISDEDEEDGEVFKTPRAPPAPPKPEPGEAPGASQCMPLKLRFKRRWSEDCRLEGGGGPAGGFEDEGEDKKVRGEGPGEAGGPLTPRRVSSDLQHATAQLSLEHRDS
Procedure, shortened: (§1)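 Sequencing on an Illumina NextSeq500 followed washing, crosslinking with 0.1% formaldehyde, proximity ligation (BsaI/T4 ligase, 1 h, 37 °C) and PCR amplification of pools that had been incubated for 30 min at room temperature with 200 nmole of a random double-stranded 16-mer DNA library in Tris/NaCl/DTT/glycerol buffer. Each pool held DNA-barcoded human transcription factors, expressed in yeast as GST fusions and captured on glutathione beads, plus a tag-only sample. Binding signal is a hexamer's read frequency for a factor divided by its frequency in the tag-only sample.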

ETV3L = biological target: T2, ETV3L (Homo sapiens, UniProt Q6ZN32 1-361)
T2 sequence: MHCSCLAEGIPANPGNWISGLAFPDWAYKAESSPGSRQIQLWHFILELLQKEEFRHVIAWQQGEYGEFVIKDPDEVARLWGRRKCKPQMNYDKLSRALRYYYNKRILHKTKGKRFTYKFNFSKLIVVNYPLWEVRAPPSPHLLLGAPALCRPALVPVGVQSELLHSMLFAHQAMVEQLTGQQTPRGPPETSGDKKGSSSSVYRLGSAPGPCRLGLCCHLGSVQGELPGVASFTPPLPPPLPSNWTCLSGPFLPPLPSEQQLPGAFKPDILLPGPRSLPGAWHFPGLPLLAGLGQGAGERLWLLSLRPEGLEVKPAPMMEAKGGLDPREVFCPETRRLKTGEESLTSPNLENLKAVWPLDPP
Procedure, shortened: as §1

ETS2 = biological target: T3, ETS2 (Homo sapiens, UniProt P15036 1-469)
T3 sequence: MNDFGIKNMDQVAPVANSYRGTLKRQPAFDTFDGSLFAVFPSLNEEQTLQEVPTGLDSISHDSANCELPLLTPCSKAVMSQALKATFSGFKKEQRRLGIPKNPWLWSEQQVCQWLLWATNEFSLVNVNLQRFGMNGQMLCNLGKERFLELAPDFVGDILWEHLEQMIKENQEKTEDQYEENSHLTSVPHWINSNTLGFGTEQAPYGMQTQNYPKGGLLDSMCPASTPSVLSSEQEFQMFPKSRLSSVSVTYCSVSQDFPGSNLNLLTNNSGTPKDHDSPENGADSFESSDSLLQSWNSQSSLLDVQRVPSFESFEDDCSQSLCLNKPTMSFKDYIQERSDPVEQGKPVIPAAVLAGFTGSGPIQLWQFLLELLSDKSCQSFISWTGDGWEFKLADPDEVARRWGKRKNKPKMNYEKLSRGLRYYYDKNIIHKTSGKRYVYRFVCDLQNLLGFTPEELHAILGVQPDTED
Procedure, shortened: as §1

SPDEF = biological target: T4, SPDEF (Homo sapiens, UniProt O95238 1-335)
T4 sequence: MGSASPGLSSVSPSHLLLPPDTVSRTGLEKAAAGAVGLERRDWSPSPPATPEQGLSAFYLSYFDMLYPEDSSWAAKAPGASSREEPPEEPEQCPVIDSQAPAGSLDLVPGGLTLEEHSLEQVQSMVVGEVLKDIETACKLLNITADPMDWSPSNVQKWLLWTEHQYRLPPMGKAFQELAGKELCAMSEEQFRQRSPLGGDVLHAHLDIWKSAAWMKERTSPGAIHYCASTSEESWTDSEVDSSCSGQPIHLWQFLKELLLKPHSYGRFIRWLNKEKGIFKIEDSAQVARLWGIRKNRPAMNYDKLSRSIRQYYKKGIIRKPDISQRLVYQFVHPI
Procedure, shortened: as §1

ETV7 = biological target: T5, ETV7 (Homo sapiens, UniProt Q9Y603 1-341)
T5 sequence: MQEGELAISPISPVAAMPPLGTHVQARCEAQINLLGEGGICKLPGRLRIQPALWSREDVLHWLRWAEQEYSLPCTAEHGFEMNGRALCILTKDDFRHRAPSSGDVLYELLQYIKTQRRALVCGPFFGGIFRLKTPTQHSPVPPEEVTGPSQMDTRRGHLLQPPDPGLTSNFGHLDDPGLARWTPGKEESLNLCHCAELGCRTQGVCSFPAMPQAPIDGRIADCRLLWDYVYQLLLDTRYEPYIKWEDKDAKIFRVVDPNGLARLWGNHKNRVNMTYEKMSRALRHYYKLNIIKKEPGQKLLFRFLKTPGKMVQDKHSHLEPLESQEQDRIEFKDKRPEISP
Procedure, shortened: as §1

ELF5 = biological target: T6, ELF5 (Homo sapiens, UniProt Q9UKW6-2 1-255)
T6 sequence: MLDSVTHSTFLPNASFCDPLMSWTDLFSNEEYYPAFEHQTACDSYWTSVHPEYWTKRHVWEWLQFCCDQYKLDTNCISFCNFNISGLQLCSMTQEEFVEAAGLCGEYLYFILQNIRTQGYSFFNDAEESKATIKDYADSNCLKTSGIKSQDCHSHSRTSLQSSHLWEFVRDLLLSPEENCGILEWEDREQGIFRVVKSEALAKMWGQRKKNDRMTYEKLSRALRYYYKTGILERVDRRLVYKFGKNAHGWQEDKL
Procedure, shortened: as §1

ETV3 = biological target: T7, ETV3 (Homo sapiens, UniProt P41162-2 1-143)
T7 sequence: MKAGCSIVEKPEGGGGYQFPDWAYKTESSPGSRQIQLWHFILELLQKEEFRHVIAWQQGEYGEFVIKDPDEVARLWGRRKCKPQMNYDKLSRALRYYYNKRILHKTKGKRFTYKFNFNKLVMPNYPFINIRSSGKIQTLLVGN
Procedure, shortened: as §1

ETV6 = ETV6 (Homo sapiens, UniProt P41212 1-452)
ETV6, sequence (P41212 whole entry): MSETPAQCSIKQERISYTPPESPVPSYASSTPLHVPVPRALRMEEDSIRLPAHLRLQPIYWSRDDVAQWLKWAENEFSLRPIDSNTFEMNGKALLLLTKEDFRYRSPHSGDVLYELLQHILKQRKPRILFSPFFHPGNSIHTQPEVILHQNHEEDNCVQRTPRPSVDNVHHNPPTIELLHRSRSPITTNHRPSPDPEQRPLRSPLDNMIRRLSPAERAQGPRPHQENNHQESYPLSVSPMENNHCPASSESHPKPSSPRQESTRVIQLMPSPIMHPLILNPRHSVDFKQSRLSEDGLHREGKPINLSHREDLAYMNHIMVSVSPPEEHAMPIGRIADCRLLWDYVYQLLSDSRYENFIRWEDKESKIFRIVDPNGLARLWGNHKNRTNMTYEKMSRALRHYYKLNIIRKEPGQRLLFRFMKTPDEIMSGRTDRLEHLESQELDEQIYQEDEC
Procedure, shortened: as §1

Sequence	binding signal (ERF)	binding signal (ETV3L)	binding signal (ETS2)	binding signal (SPDEF)	binding signal (ETV7)	binding signal (ELF5)	binding signal (ETV3)	binding signal (ETV6)
AAGAAC	1.08 fold enrichment (6-mer frequency, TF over GST control)	1.13 fold enrichment (6-mer frequency, TF over GST control)	1.18 fold enrichment (6-mer frequency, TF over GST control)	1.23 fold enrichment (6-mer frequency, TF over GST control)	1.25 fold enrichment (6-mer frequency, TF over GST control)	1.21 fold enrichment (6-mer frequency, TF over GST control)	1.11 fold enrichment (6-mer frequency, TF over GST control)	1.27 fold enrichment (6-mer frequency, TF over GST control)
TCAAAT	1.01 fold enrichment (6-mer frequency, TF over GST control)	1.13 fold enrichment (6-mer frequency, TF over GST control)	1.09 fold enrichment (6-mer frequency, TF over GST control)	1.11 fold enrichment (6-mer frequency, TF over GST control)	1.14 fold enrichment (6-mer frequency, TF over GST control)	1.07 fold enrichment (6-mer frequency, TF over GST control)	1.07 fold enrichment (6-mer frequency, TF over GST control)	1.07 fold enrichment (6-mer frequency, TF over GST control)
CCGACT	1.5 fold enrichment (6-mer frequency, TF over GST control)	1.6 fold enrichment (6-mer frequency, TF over GST control)	1.54 fold enrichment (6-mer frequency, TF over GST control)	1.45 fold enrichment (6-mer frequency, TF over GST control)	1.32 fold enrichment (6-mer frequency, TF over GST control)	1.41 fold enrichment (6-mer frequency, TF over GST control)	1.34 fold enrichment (6-mer frequency, TF over GST control)	1.51 fold enrichment (6-mer frequency, TF over GST control)
ATCATG	1.19 fold enrichment (6-mer frequency, TF over GST control)	1.08 fold enrichment (6-mer frequency, TF over GST control)	1.14 fold enrichment (6-mer frequency, TF over GST control)	1.07 fold enrichment (6-mer frequency, TF over GST control)	1.13 fold enrichment (6-mer frequency, TF over GST control)	1.11 fold enrichment (6-mer frequency, TF over GST control)	1.19 fold enrichment (6-mer frequency, TF over GST control)	1.08 fold enrichment (6-mer frequency, TF over GST control)
TCTTTT	1.46 fold enrichment (6-mer frequency, TF over GST control)	1.54 fold enrichment (6-mer frequency, TF over GST control)	1.47 fold enrichment (6-mer frequency, TF over GST control)	1.4 fold enrichment (6-mer frequency, TF over GST control)	1.56 fold enrichment (6-mer frequency, TF over GST control)	1.43 fold enrichment (6-mer frequency, TF over GST control)	1.5 fold enrichment (6-mer frequency, TF over GST control)	1.41 fold enrichment (6-mer frequency, TF over GST control)
TTTCTT	1.22 fold enrichment (6-mer frequency, TF over GST control)	1.34 fold enrichment (6-mer frequency, TF over GST control)	1.32 fold enrichment (6-mer frequency, TF over GST control)	1.19 fold enrichment (6-mer frequency, TF over GST control)	1.37 fold enrichment (6-mer frequency, TF over GST control)	1.31 fold enrichment (6-mer frequency, TF over GST control)	1.34 fold enrichment (6-mer frequency, TF over GST control)	1.23 fold enrichment (6-mer frequency, TF over GST control)
AAACTT	1.36 fold enrichment (6-mer frequency, TF over GST control)	1.24 fold enrichment (6-mer frequency, TF over GST control)	1.32 fold enrichment (6-mer frequency, TF over GST control)	1.1 fold enrichment (6-mer frequency, TF over GST control)	1.22 fold enrichment (6-mer frequency, TF over GST control)	1.43 fold enrichment (6-mer frequency, TF over GST control)	1.34 fold enrichment (6-mer frequency, TF over GST control)	1.29 fold enrichment (6-mer frequency, TF over GST control)
CTTACA	1.34 fold enrichment (6-mer frequency, TF over GST control)	1.26 fold enrichment (6-mer frequency, TF over GST control)	1.14 fold enrichment (6-mer frequency, TF over GST control)	1.34 fold enrichment (6-mer frequency, TF over GST control)	1.23 fold enrichment (6-mer frequency, TF over GST control)	1.35 fold enrichment (6-mer frequency, TF over GST control)	1.29 fold enrichment (6-mer frequency, TF over GST control)	1.24 fold enrichment (6-mer frequency, TF over GST control)
GTAACA	1.1 fold enrichment (6-mer frequency, TF over GST control)	1.07 fold enrichment (6-mer frequency, TF over GST control)	1.08 fold enrichment (6-mer frequency, TF over GST control)	1.14 fold enrichment (6-mer frequency, TF over GST control)	1.08 fold enrichment (6-mer frequency, TF over GST control)	1.1 fold enrichment (6-mer frequency, TF over GST control)	1.15 fold enrichment (6-mer frequency, TF over GST control)	1.09 fold enrichment (6-mer frequency, TF over GST control)
AAAAGG	1.08 fold enrichment (6-mer frequency, TF over GST control)	1.1 fold enrichment (6-mer frequency, TF over GST control)	1.11 fold enrichment (6-mer frequency, TF over GST control)	1.07 fold enrichment (6-mer frequency, TF over GST control)	1.16 fold enrichment (6-mer frequency, TF over GST control)	1.21 fold enrichment (6-mer frequency, TF over GST control)	1.13 fold enrichment (6-mer frequency, TF over GST control)	1.19 fold enrichment (6-mer frequency, TF over GST control)
CGACCT	1.47 fold enrichment (6-mer frequency, TF over GST control)	1.75 fold enrichment (6-mer frequency, TF over GST control)	1.41 fold enrichment (6-mer frequency, TF over GST control)	1.44 fold enrichment (6-mer frequency, TF over GST control)	1.54 fold enrichment (6-mer frequency, TF over GST control)	1.58 fold enrichment (6-mer frequency, TF over GST control)	1.53 fold enrichment (6-mer frequency, TF over GST control)	1.5 fold enrichment (6-mer frequency, TF over GST control)
TTGAGC	1.04 fold enrichment (6-mer frequency, TF over GST control)	1.06 fold enrichment (6-mer frequency, TF over GST control)	1.03 fold enrichment (6-mer frequency, TF over GST control)	1.02 fold enrichment (6-mer frequency, TF over GST control)	1.1 fold enrichment (6-mer frequency, TF over GST control)	1 fold enrichment (6-mer frequency, TF over GST control)	1 fold enrichment (6-mer frequency, TF over GST control)	1.08 fold enrichment (6-mer frequency, TF over GST control)
CCCTCC	1.58 fold enrichment (6-mer frequency, TF over GST control)	1.31 fold enrichment (6-mer frequency, TF over GST control)	1.51 fold enrichment (6-mer frequency, TF over GST control)	1.36 fold enrichment (6-mer frequency, TF over GST control)	1.37 fold enrichment (6-mer frequency, TF over GST control)	1.34 fold enrichment (6-mer frequency, TF over GST control)	1.39 fold enrichment (6-mer frequency, TF over GST control)	1.4 fold enrichment (6-mer frequency, TF over GST control)
GCTTAG	1.2 fold enrichment (6-mer frequency, TF over GST control)	1.12 fold enrichment (6-mer frequency, TF over GST control)	1.11 fold enrichment (6-mer frequency, TF over GST control)	1.17 fold enrichment (6-mer frequency, TF over GST control)	1.13 fold enrichment (6-mer frequency, TF over GST control)	1.01 fold enrichment (6-mer frequency, TF over GST control)	1.19 fold enrichment (6-mer frequency, TF over GST control)	1.07 fold enrichment (6-mer frequency, TF over GST control)
CTTTCA	1.44 fold enrichment (6-mer frequency, TF over GST control)	1.38 fold enrichment (6-mer frequency, TF over GST control)	1.31 fold enrichment (6-mer frequency, TF over GST control)	1.26 fold enrichment (6-mer frequency, TF over GST control)	1.33 fold enrichment (6-mer frequency, TF over GST control)	1.4 fold enrichment (6-mer frequency, TF over GST control)	1.39 fold enrichment (6-mer frequency, TF over GST control)	1.24 fold enrichment (6-mer frequency, TF over GST control)
